From PubChem BioAssay AID493208 (National Center for Advancing Translational Sciences (NCATS), 2011)
In all, about 44,000 compounds went through this assay and about 340 (0.77%) were called active. Inconclusive results (about 5%) are left out. Calls come from the whole dose curve; as a rule, active = well fitted inhibition curve with a large enough effect; inconclusive = small, poorly fitted or top-dose-only effect; inactive = flat fitted curve, though single readings scatter. Many of the other results were omitted from the sample, so actives are more common in it than they were.

Test: Acumen qHTS Assay for Inhibitors of the mTORC1 Signaling Pathway in MEF (Tsc2-/-, p53-/-) Cells: Sytravon; note: nearly all actives have a fitted effect of over 50% in size
Settings: phospho-rpS6 immunofluorescence/PI, 24 h; series mostly up to 38.3 µM
Source text: NIH Molecular Libraries Probe Production Centers Network [MLPCN] NIH Chemical Genomics Center [NCGC] MLPCN Grant: NS059428-01 Assay Submitter (PI): Blenis, John; Hoffman, Greg; Harvard University NCGC Assay Overview: The mammalian target of rapamycin (mTOR) is an intracellular serine/threonine kinase Aberrant regulation of mTOR signaling plays a causative role in a number of human diseases, including cancer, benign tumors such as lymphangioleiomyomatosis (LAM) and Tuberous Sclerosis Complex (TSC), and metabolic diseases such as diabetes and obesity. This project aims to identify inhibitors of ribosomal protein S6 (rpS6) phosphorylation. The phosphorylation of rpS6 is a key event downstream of mTOR activation. The assay uses a phospho-specific antibody of phospho-rpS6 to detect inhibitors of mTOR activation. Mutations in the Tsc1 and Tsc2 genes are the underlying genetic lesions responsible for TSC, causing constitutive activation of the mTORC1 pathway and leading to profound effects on cell metabolism. Aberrant metabolism in cancer has recently received significant attention as a target to develop therapeutic agents in the treatment of cancer.1 As Tsc2-/- cells have lost the ability to respond to energy and growth factor deprivation, these cells are unable to properly down regulate cellular biosynthetic processes in response to metabolic stress, and are thus extremely sensitive to glucose deprivation-induced death.2 A central goal of this project is to explore the unique cell survival and metabolic properties of cells with Tsc1 or Tsc2 by screening for compounds that selectively target the Tsc2-/- MEFs by screening both Tsc2-/- and WT MEF cell lines. We hope to better understand these aspects of TSC physiology in order to exploit them for therapeutic benefit.
NCGC Acumen Assay Protocol Summary: For quantitative high throughput analysis of mTORC1 signaling, we developed a cell-based assay for immuno-fluorescence based detection of rpS6 phosphorylation on the Acumen Explorer that will be used a platform for the primary small molecule screen. Mouse embryonic fibroblasts (MEFs) are cultured in 1536-well plates using DMEM + 10% FBS. Twenty-four hrs after plating, test compounds (solubilized in DMSO) are delivered and incubated with the cells for 24 hrs at 37 degree Celsius. Following the incubation, media with compound is aspirated and the cells are fixed in 4% paraformaldehyde (PFA) containing PBS + 0.2% TX-100. Next, PFA is aspirated, cells are washed two times with PBS plus 0.2% TX-100 and the cells are blocked for 1 hr at room temperature (blocking buffer: LiCOR Blocking Buffer plus 0.2% TX-100). […] Cells are washed two times with PBS plus 0.2% TX-100, and stained with 10 uM propidium iodide (PI) for 20-25 minutes for cell number measurement (1:500 dilution of Hoescht staining is also added for IN Cell imaging). The plates are scanned on the Acumen Explorer laser scanning instrument (TTP Labtech) using the 488nm laser for simultaneous excitation of the Alexa-488 and PI. […] The normalized phospho-S6 staining is calculated as the ratio of the integrated Alexa 488 intensity divided by the integrated PI intensity for the single concentration rapamycin control (7.5 nM) and DMSO columns. […] Inhibition of the pathway is defined based on the normalized phospho-S6 intensity in rapamycin treated cells. Active cells are defined as those with a normalized phospho-S6 staining above this threshold, and each treatment is reported as the % positive cells in the well, where thresholds are defined by selecting wells with the highest and lowest signal and differentiating between the % non-active and % active populations. In addition to the pathway specific phospho-S6 endpoint, the number of PI stained cells from the Acumen is recorded as a measure of cell viability. The primary screen was performed with a MEF cell line in a defined genetic background, Tsc2-/-, p53-/- cell line stably transfected with an empty vector control (Tsc2-/- MEF).
Potency is the fitted concentration of half-maximal effect.

Potency, inactive:
CCSc1ncc(Cl)c(C(=O)Nc2cc(C)ccc2C)n1
CCOc1ccc(N2CC(C)Cn3c2nc2c3c(=O)n(Cc3c(F)cccc3Cl)c(=O)n2C)cc1 (stereo unspecified)
CCOc1ccc(-n2nc3ccc(NC(=O)c4ccc(OC)c(Cl)c4)cc3n2)cc1
O=C1OC(C(=O)Nc2cccc(Br)c2)Cc2ccccc21 (stereo unspecified)
COc1cc(C(=O)Nc2ccc(-n3c(C)nc4ccccc4c3=O)cc2)cc(OC)c1OC
Cc1cccc(NC(=O)C2CCN(S(=O)(=O)c3c(C)noc3/C=C/c3ccco3)CC2)c1
CC(C)(C)c1ccc(OCC(=O)N2CCC(c3nc4ccccc4s3)CC2)cc1
O=C(Nc1ccc2c(c1)OCO2)c1cc(-c2cccc(Cl)c2)on1
CCOc1ccc(N(Cc2ccccc2)C(=O)c2nc(SCC)ncc2Cl)cc1
COc1cc(NC(=O)c2noc3c2CSc2ccccc2-3)cc(OC)c1OC
CCc1ccc(NC(=O)c2cc(S(=O)(=O)NC3CCCCCC3)ccc2F)cc1
Cc1cccc(CNC(=O)c2cnc3sc(N4CCCCC4)nn3c2=O)c1
Cc1ccc(S(=O)(=O)c2cn(Cc3ccccc3)c3cc(N4CCCC4)c(F)cc3c2=O)c(C)c1
COc1ccc(N2CCN(c3cc(C)nc4nncn34)CC2)cc1
CCOC(=O)c1nc(Nc2ccc(C(=O)OC)cc2)c2ccccc2n1
Cc1oc2ccc(O)c(CN3CCOCC3)c2c1C(=O)Nc1cccc(Cl)c1C
Cc1cc2ccccc2n1CCNC(=O)c1ccc(F)cc1
CCc1ccc(C2CC(=O)c3c([nH]c(C(=O)OCc4ccc(C)cc4)c3C)C2)cc1 (stereo unspecified)
Clc1cccc(-n2ncc3c(NCCc4ccccc4)ncnc32)c1
COc1cccc(C(=O)Nc2ccc3nc4n(c(=O)c3c2)CCCCC4)c1
CC(C)c1ccc(NC(=O)c2ccc(Cn3nc(N4CCN(c5ccccc5)CC4)ccc3=O)o2)cc1
Cc1nn2c(=O)cc(COC(=O)CNC(=O)c3ccc(F)cc3)nc2s1
CCN(C(=O)Cn1cc(S(=O)(=O)N2CCN(c3ccccc3F)CC2)c2ccccc2c1=O)c1ccc(C)c(C)c1
CC(C)C12CN3CC(C(C)C)(CN(C1)C3c1ccc(OCc3ccccc3)cc1)C2=O (stereo unspecified)
COc1ccc(OCCn2cc(C(=O)C3CCCCC3)c3ccccc32)cc1
COc1ccc(NC(=O)c2cnc(Nc3ccc(C)c(Cl)c3)c3ccccc23)cc1OC
Cc1nn(CC(=O)N2CCN(c3cccc(C(F)(F)F)c3)CC2)c(=O)c2cc3sccc3n12
Cc1ccc(Cn2c(=O)n(-c3ccc(C)cc3)c(=O)c3c2c2cc(C)ccc2n3C)cc1
CN(C)S(=O)(=O)c1ccc(C(=O)N(Cc2cccnc2)c2nc3c(F)cc(F)cc3s2)cc1
COc1ccc(NC(=O)c2ccc3oc(=O)c(S(=O)(=O)c4ccc(F)cc4)cc3c2)c(OC)c1
O=C(Cc1ccc(Cl)cc1)Nc1ccc2nn(-c3ccc(Cl)cc3)nc2c1
Cc1nn2c(=O)cc(COC(=O)c3cccc(NC(=O)COc4ccccc4Cl)c3)nc2s1
Cc1ccc(Cn2c(=O)n(CCCC(=O)NCc3ccccc3Cl)c(=O)c3ccccc32)cc1
Cc1ccc(-n2c(=O)c3cccnc3n2CC(=O)Nc2ccccc2C(F)(F)F)cc1C
Cc1ccc(CNC(=O)CSc2c3c(nc4cc(Cl)ccc24)CCCC3)cc1
COc1ccc(-c2cc(C(F)(F)F)nc(SCC(=O)N(C)Cc3ccccc3)n2)cc1OC
COc1ccccc1NC(=O)C(=O)c1cc(C)n(-c2ccccc2F)c1C
O=C(/C=C/c1cn(CC(O)CN2CCc3ccccc32)c2ccccc12)c1ccc(Br)cc1 (stereo unspecified)
COC(=O)c1cnn(-c2ccc(C(=O)Nc3ccc(OC(F)(F)F)cc3)cc2)c1N
Cc1ccc(OCCSc2nc(C)c(Cc3ccccc3)c(=O)[nH]2)cc1
CSc1oc(-c2cccs2)nc1S(=O)(=O)c1ccc(Br)cc1
CC1=C(c2ccc(Cl)cc2)S(=O)(=O)N=C1N1CCN(c2cc(C)ccc2C)CC1
CC1=C(c2ccc(C)cc2)S(=O)(=O)NC1=NCCCN1CCN(c2cc(C)ccc2C)CC1
O=C(C1CCCN(S(=O)(=O)c2cccc3nonc23)C1)N1CCN(c2ccccc2F)CC1 (stereo unspecified)
CCC(=O)N1CCc2cc(CNC(=O)Nc3ccccc3Cl)ccc21
Cc1cccc(NC(=O)N2CCC(CN3CCc4ccccc4C3)CC2)c1C
COc1ccc(-c2nn(CC(=O)Nc3ccccc3F)c3c2cnc2ccc(F)cc23)cc1
CCn1cc(C(=O)NCc2ccccc2)c(=O)c2cc(S(=O)(=O)N3CCCCC3)ccc21
Cc1ccc2nc(/C(C#N)=C/c3ccc(-c4ccc(C(=O)OC(C)C)cc4)o3)[nH]c2c1

Potency, active:
O=C(CCS(=O)(=O)c1ccccc1)N(Cc1cccnc1)c1nc2c(F)cccc2s1 3.69 µM
CCOc1ccc(N(Cc2ccccc2)C(=O)c2nc(S(C)(=O)=O)ncc2Cl)cc1 0.736 µM
CN1CCN(C2(CNC(=O)COc3ccc(C(C)(C)C)cc3)CCCCC2)CC1 8.26 µM
CCNS(=O)(=O)c1cc(-c2nnc(Nc3cccc(C(F)(F)F)c3)c3ccccc23)ccc1C 18.5 µM
CCN1CCN(c2cc(C)c3cc(NC(=O)c4cc(Cl)ccc4OC)ccc3n2)CC1 2.61 µM
CCOC(=O)C1CCN(C(=O)CSc2c3c(nc4ccc(Cl)cc24)CCCC3)CC1 18.5 µM
COc1ccccc1Nc1c2c(nc3ccc(NC(=O)/C=C/c4cc(OC)c(OC)c(OC)c4)cc13)CCCC2 3.29 µM
CCCCS(=O)(=O)c1oc(-c2cccs2)nc1S(=O)(=O)c1ccccc1 0.414 µM
CCOc1ccc(C(=O)/C=C/c2cn(CC(O)CN3CCCCCC3)c3ccccc23)cc1 (stereo unspecified) 14.7 µM
Cn1nnnc1SCCCNCc1cccc(OCc2ccc(Cl)cc2)c1 18.5 µM
CCOc1ccc(C2CC(=O)c3c([nH]c(C(=O)OCc4ccccc4)c3C)C2)cc1 (stereo unspecified) 4.14 µM
CCCCOc1ccc(CN2C(=O)C(=O)c3cc(Br)cc(C)c32)cc1OC 9.27 µM
